# Test results from PubChem BioAssay AID431 (Sanford-Burnham Center for Chemical Genomics, 2006).
# The whole screen tested about 63,000 compounds, of which about 1,100 (1.7%) were called active. The sample holds actives, similar compounds and a random draw of the others, so the mix is not that of the screen.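 The calls were made as follows: active = compounds whose percent cytotoxicity in the single-dose primary screen, scaled between solvent and toxic-drug controls, exceeds 50; inactive = the rest.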 Entries with a potency or affinity are not part of this list.
# Test: viability loss of HPDE-C7K cells – cell-based, fluorescence, HTS, primary screen (AID 431);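 also: 0% = DMSO solvent wells and 100% = doxorubicin-treated wells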
# Conditions: HPDE-C7K KRASV12 cells, Alamar Blue viability, 48 h; at 10 µM; stronger effect = higher value
row,Compound,cytotoxicity
1,COc1ccc2c(c1)Sc1ccccc1N2CCN(C)C,27.8% (inactive)
2,CCOC(=O)C1C(=O)CC(C)(O)C(C(=O)OCC)C1c1ccco1 (centres undefined),1.3% (inactive)
3,COc1ccccc1NC(=O)Nc1ccc2c(c1)OCCO2,-11.4% (inactive)
4,CCCSc1nnc(NC(=O)Nc2ccccc2)s1,-9.2% (inactive)
5,Cc1ccc(C)c(OCC(=O)Nc2cc(C)on2)c1,4.9% (inactive)
6,Cc1cccc(S(=O)(=O)c2c(N)n(/N=C/c3ccco3)c3nc4ccccc4nc23)c1,17.6% (inactive)
7,O=C1CC(SCc2nc3ccccc3[nH]2)C(=O)N1c1cccc(F)c1 (centres undefined),-0.8% (inactive)
8,O=C(CCc1ccccc1)Nc1ccc(NC(=O)c2ccco2)cc1,-8.3% (inactive)
9,Cc1cc(C)nc(N2CCC(C(=O)NC3CCCCCC3)CC2)n1,-1.8% (inactive)
10,CCCc1nc(-c2cc3ccc(C)cc3[nH]c2=O)no1,6.3% (inactive)
11,FC(F)(F)c1cc(-c2ccco2)nc(NCc2ccccc2)n1,8.4% (inactive)
12,CCOc1ccccc1C(=O)N1CCN(c2cccc(Cl)c2)CC1,65.8% (active)
13,CCN1CCCC1CNc1ncnc2c1[nH]c1ccc(Cl)cc12 (centres undefined),10.9% (inactive)
14,CC(C)c1nc(SCC(=O)NCc2ccccc2)n[nH]1,-9.2% (inactive)
15,Fc1ccc(-c2ccc(-c3nn4c(-c5ccco5)nnc4s3)o2)cc1,83.7% (active)
16,O=C(CC(SCc1ccco1)c1ccc(O)cc1)c1cccs1 (centres undefined),57.7% (active)
17,CCn1c2c(c3cc(Cl)ccc31)CCCC2=O,-6.2% (inactive)
18,CC1(C)Cc2ccccc2-c2nc(NCCO)n(-c3ccccc3)c(=O)c21,-9.1% (inactive)
19,CC(=O)c1ccc(NC(=O)C2CCCNC2=O)cc1 (centres undefined),-14.4% (inactive)
20,Oc1ccccc1-c1nc(NCCN2CCOCC2)c2ccccc2n1,59.3% (active)
21,COc1cc(NCCCC(C)N)c2ncccc2c1 (centres undefined),4.4% (inactive)
22,CCCCCC(=O)N(CN1C(=O)CCC1=O)c1ccccc1,-8.7% (inactive)
23,CCn1c2ccccc2c2cc(CN3CCN(C(=O)c4ccco4)CC3)ccc21,-16% (inactive)
24,COc1ccc2nc(-c3ccccc3)[nH]c2c1,-5.2% (inactive)
25,CC1=CC(C)(C)N2C(=O)C3(C(C#N)=C(N)Oc4cc(C)oc(=O)c43)c3cccc1c32 (centres undefined),-4.3% (inactive)

row,Compound,cytotoxicity
1,COCCNC(=O)c1c(N)n(-c2cccc(C)c2)c2nc3ccccc3nc12,26.4% (inactive)
2,CC(C)OC(=O)CSc1nnc(-c2cnccn2)n1C,-7.5% (inactive)
3,Cn1c(NCC(O)c2ccccc2)nc2c1c(=O)n(Cc1ccc(Cl)cc1)c(=O)n2C (centres undefined),50.4% (active)
4,CC1Cc2ccccc2N1C(=O)c1cc2c(=O)n3ccccc3nc2n1C (centres undefined),3.6% (inactive)
5,COc1ccc(-c2oc3ncn(CCN4CCOCC4)c(=N)c3c2-c2ccc(OC)cc2)cc1,17.3% (inactive)
6,CCCNc1nc2c(c(=O)[nH]c(=O)n2C)n1Cc1ccc(F)cc1,8.2% (inactive)
7,COc1ccc2nc(SCC(N)=O)[nH]c2c1,-17.7% (inactive)
8,C=C(C)COc1ccc(-c2[nH]ncc2Oc2ccccc2OCC)c(O)c1,78.4% (active)
9,CCOC(=O)c1cnc(SCC(=O)Nc2sc(C)c(C)c2C#N)nc1N,-2.2% (inactive)
10,O=C(Nc1ccc2c(c1)OCCO2)c1ccc(Br)c(S(=O)(=O)N2CCOCC2)c1,-7.9% (inactive)
11,c1ccc(N2CCOCC2)c(Nc2nc3ccccc3n3cnnc23)c1,0.7% (inactive)
12,COc1ccc(Cl)c(S(=O)(=O)N2CCCC2)c1,-3.5% (inactive)
13,COC(=O)C(C)Sc1nc2c(c(=O)[nH]c(=O)n2C)n1CCCc1ccccc1 (centres undefined),-4.9% (inactive)
14,O=C(NC1CCCC1)C1C2C=CC3(CN(Cc4cccs4)C(=O)C13)O2 (centres undefined),3.8% (inactive)
15,Cc1cccc(C)c1NC(=O)CSc1nnc(-c2ccoc2C)n1C,-5.8% (inactive)
16,CSc1cccc(NC(=O)CSc2nc3ccccc3o2)c1,-18.9% (inactive)
17,CC(C)CC(=O)Nc1ccccc1N1CCCC1,-13.9% (inactive)
18,COC(=O)CSc1nnc(CCc2nc3ccccc3[nH]2)n1C,-3.8% (inactive)
19,COc1ccc(Oc2c(-c3ccc(O)cc3O)n[nH]c2C)cc1,27.1% (inactive)
20,Oc1ccccc1-c1cc(-c2cccc(F)c2)n[nH]1,16.2% (inactive)
21,CCn1c(=N)n(CC(O)COc2cccc(C)c2)c2ccccc21 (centres undefined),23.6% (inactive)
22,CC(C)c1c(O)nc(SCc2ccccc2)[nH]c1=O,-18% (inactive)
23,COc1cc(C2C(C(C)=O)=C(O)C(=O)N2CCc2ccc(OC)c(OC)c2)ccc1O (centres undefined),1.7% (inactive)
24,CCOC(=O)C1CCN(c2ncnc3c2oc2ccc(Cl)cc23)CC1,6.4% (inactive)
25,O=C(N1CCOCC1)N1CCN(c2ccccn2)CC1,-19.2% (inactive)

row,Compound,cytotoxicity
1,O=C(Nc1ccc2nc(-c3ccco3)c(-c3ccco3)nc2c1)N1CCCCCC1,38.8% (inactive)
2,CCOC(=O)c1cnn2c(C)cc(-c3ccc(F)cc3)nc12,-18.9% (inactive)
3,Cn1cc(C(=O)NC2CCCCCCC2)c(=O)c2cc(S(=O)(=O)N3CCCC3)ccc21,-3.8% (inactive)
4,CC(=O)Nc1cc2c(cc1C(=O)c1ccc(C)cc1)OCCO2,0.7% (inactive)
5,CCOC(=O)c1c(N)n[nH]c1-c1ccc(OC)cc1,6.6% (inactive)
6,Cc1ccc(C(CC(=O)N2CCCC2)c2ccccc2)c(O)c1C (centres undefined),-9.2% (inactive)
7,FC(F)(F)c1ccc(N2CCN(c3ncnc4c3nnn4Cc3ccccc3)CC2)nc1,55.5% (active)
8,CCOC(=O)C1=C(CS(=O)(=O)c2ccccc2)NC(=O)NC1c1ccccc1OCC (centres undefined),-3.7% (inactive)
9,COCCOC(=O)c1[nH]c2c(c1C)C(=O)CC(c1ccc(F)cc1)C2 (centres undefined),5.3% (inactive)
10,CCc1ccc2oc(-c3cc(N)ccc3O)nc2c1,7.1% (inactive)
11,CSc1nc(N2CCOCC2)c2ccccc2n1,9.1% (inactive)
12,CC(C)(C)NS(=O)(=O)c1ccc2nc(NC(=O)Cc3cccs3)sc2c1,73.1% (active)
13,COc1ccccc1NS(=O)(=O)c1ccc(NC(C)=O)cc1,1.6% (inactive)
14,COc1ccccc1C(=O)Nc1nnc(-c2ccc(Cl)cc2)o1,-0.6% (inactive)
15,O=c1cc(-c2ccccc2)[nH]n1-c1nc2ccccc2s1,79% (active)
16,O=C1NC2(CCCC2)N=C1c1ccc(Cl)cc1,-2.2% (inactive)
17,COc1cccc(S(=O)(=O)Nc2ccc(C(=O)NCc3ccco3)cc2)c1,-28.4% (inactive)
18,CC1Cc2nc(SCC(=O)NCc3ccco3)n(-c3ccccc3)c(=O)c2S1 (centres undefined),3.1% (inactive)
19,Cc1c(NC(=O)COC(=O)c2cc3c4ccccc4n(C)c3s2)c(=O)n(-c2ccccc2)n1C,19.8% (inactive)
20,COc1ccccc1-c1cc(-c2cc(Cl)ccc2O)n[nH]1,-3.1% (inactive)
21,Cc1nc2cc(C(F)(F)F)ccc2n1C1CCN(CC(=O)N2CCOCC2)CC1,-14.7% (inactive)
22,O/N=C1/CCCCc2sccc21,-23.7% (inactive)
23,CC[C@@H](C)[C@H](NC(=O)OC(C)(C)C)c1nnc(S(=O)(=O)Cc2cc(C)ccc2C)o1,46.9% (inactive)
24,O=C(CCCCCn1c(SCc2ccncc2)nc2ccccc2c1=O)NCc1ccco1,9.3% (inactive)
25,C=CCNc1nc(-c2sc(NC(C)=O)nc2C)cs1,33% (inactive)

row,Compound,cytotoxicity
1,c1cncc(-c2nn3c(-c4ccncc4)nnc3s2)c1,-1% (inactive)
2,CCSc1ccccc1C(=O)Nc1cc(C)on1,-0.6% (inactive)
3,N=c1c2c(-c3ccccc3)c(-c3ccccc3)oc2ncn1CCN1CCOCC1,33.6% (inactive)
4,CCN1C(=O)CC(C(=O)Nc2ccc(F)cc2)SC1=Nc1cccc(OC)c1 (centres undefined),-9.1% (inactive)
5,CCOC(=O)CSc1nc2cc(OCC)ccc2cc1C#N,56.4% (active)
6,Oc1c(CN2CCN(c3ccccn3)CC2)cc(Cl)c2cccnc12,28.4% (inactive)
7,C=CCc1cccc(/C=N/c2ncn[nH]2)c1O,18.3% (inactive)
8,O=S(=O)(NC1CCCC1)c1ccccc1Cl,-5.7% (inactive)
9,CCOc1cccc(-n2nnnc2-c2ccc(OC)cc2)c1,52.1% (active)
10,Cc1ccc(C2CC(=O)NC(SCC(=O)OCc3ccccc3)=C2C#N)o1 (centres undefined),55.7% (active)
11,C=CCN(CC=C)S(=O)(=O)c1ccc2nsnc2c1,-22.3% (inactive)
12,COc1ccc(-c2cc(C(=O)O)c3ccccc3n2)c(OC)c1,-13.5% (inactive)
13,CCN(CC(=O)NC1CCCCC1)S(=O)(=O)c1ccc(Cl)cc1,-13.6% (inactive)
14,COc1ccccc1-c1nnc2sc(-c3ccc(N(C)C)cc3)nn12,44% (inactive)
15,OC1CCN(Cc2cccc(Oc3ccccc3)c2)CC1,20.9% (inactive)
16,CCOc1ccc(CNC(=O)NS(=O)(=O)c2ccc(OC)cc2)cc1,-11.3% (inactive)
17,COCC(=O)n1nc(-c2ccccc2)nc1NCc1ccc(F)cc1,-6% (inactive)
18,CCn1c(SCC(=O)Nc2nc3ccccc3s2)nnc1-c1ccc(OC)cc1,78.6% (active)
19,COc1cccc(OCCn2c(C)c(/C=N/n3cnnc3)c3ccccc32)c1,85.9% (active)
20,CCC(=O)Nc1nnc(SCC(=O)Nc2ccc(F)cc2)s1,-4.3% (inactive)
21,Cc1ccc(C(=O)/C=C/Nc2cccc(O)c2)cc1,60.9% (active)
22,O=C(NCc1ccccn1)C1CCCN(S(=O)(=O)c2ccc(Br)cc2)C1 (centres undefined),-8.1% (inactive)
23,COc1cccc2cc(C(=O)Nc3cccnc3N3CCOCC3)c(=O)oc12,7.3% (inactive)
24,CCC(=O)Oc1ccc(-c2nc(-c3cccnc3)no2)cc1,-6.1% (inactive)
